Hits are enriched below; roughly 3.5% of the tested compounds scored in any of these assays.
TEAD-YAP inh: TEAD-YAP interaction inhibition, primary screen, TEAD-YAP interaction inhibitor project, luminescence, HEK-TIYL cells; TEAD-Gal4/YAP UAS-luciferase luminescence; inhibition, % at 9.12 µM; 640,000 compounds, 1.4% hits; in the data active = inhibition above about 32%;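 also: 0% = median of test compound wells and 100% = reference inhibitor wells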
FBW7 activator: FBW7 E3 ligase activators, primary screen, biochemical, AlphaScreen, human. AlphaScreen FBW7–phospho-cyclin E peptide binding, activator screen. normalized activity (activation), % at 26.1 µM. 650,000 compounds, 0.13% hits. AID 1259310, 2017; in the data active = normalized activity above about 1.9%;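 also: purified mutant Fbw7 with reduced substrate affinity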
MITF inh: MITF inhibitors, primary screen, biochemical, AlphaScreen, human; Microphthalmia-associated transcription factor (Homo sapiens), O75030; AlphaScreen MITF homodimerization, bead proximity signal; inhibition, % at 2.6 µM; 650,000 compounds, 0.91% hits; AID 1259374, 2018; in the data active = inhibition above about 50%;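 also: 0% = vehicle wells with protein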
GPR151 activ: activators of human GPR151, primary screen, cell-based, PathHunter beta-arrestin, luminescence | PathHunter beta-arrestin GPR151 cells | activation, % at 11.2 µM | 650,000 compounds, 1% hits; in the data active = activation above about 4.9%;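 also: 0% = median of compound wells and 100% = cells with positive control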
Target sequence (Q8TDV0 whole entry, looked up): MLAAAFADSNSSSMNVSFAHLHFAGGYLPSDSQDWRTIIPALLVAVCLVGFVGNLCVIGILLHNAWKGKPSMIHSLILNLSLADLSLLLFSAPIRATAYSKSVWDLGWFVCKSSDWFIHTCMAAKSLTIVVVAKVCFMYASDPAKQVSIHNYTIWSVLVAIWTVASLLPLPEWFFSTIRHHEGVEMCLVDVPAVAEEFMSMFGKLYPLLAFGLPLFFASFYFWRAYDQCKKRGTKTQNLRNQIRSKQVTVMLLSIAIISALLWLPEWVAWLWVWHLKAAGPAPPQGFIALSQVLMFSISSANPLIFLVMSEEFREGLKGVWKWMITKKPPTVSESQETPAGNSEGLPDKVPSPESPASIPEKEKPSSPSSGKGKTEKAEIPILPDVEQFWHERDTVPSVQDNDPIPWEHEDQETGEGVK
GPR151 confirm: GPR151 activators, triplicate retest, confirmation, cell-based, PathHunter beta-arrestin, luminescence; shares compounds with GPR151 activ; GPR151 PathHunter beta-arrestin cells, 90 min; % of EA-reagent control over plate median; activation, % at 11.2 µM; 6,700 tested, under 10 active;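 active = mean percent activation across replicates above the confirmation screen cutoff of 4.91%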
GPR119 counter: GPR119 activators in beta-arrestin cells, counter-screen for GPR151 activator project, cell-based, PathHunter beta-arrestin, luminescence, triplicate | shares compounds with GPR151 activ | 90 min; 0 = compound-well median, 100 = enzyme-acceptor control | activation, % at 11.2 µM | 6,700 compounds, 0.3% hits | AID 1508611, 2020;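 active = mean percent activation in the counterscreen above 29.09%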;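 also: counterscreen on off-target GPR119 to flag nonselective hits from the GPR151 activator screen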
* hit, by the source's call; · = no result shown; ! = repeats disagree.

SMILES	TEAD-YAP inh	FBW7 activator	MITF inh	GPR151 activ	GPR151 confirm	GPR119 counter
CCOC(=O)C1(Cc2cccc(F)c2)CCN(C(=O)Cc2cccnc2)CC1	-6	0	8	0	·	·
C=CCn1c(=O)c2c(nc3n2CCCN3c2ccc(CC)cc2)n(C)c1=O	16	0	3	7.4*	0	-4
CCOc1ccccc1N1CCN(S(=O)(=O)c2ccccc2[N+](=O)[O-])CC1	0	0	-4	5.7*	-1	-5
O=C(/C=C/c1ccc(-c2ccc(Br)cc2)o1)N1CCOCC1	-45	0	0	5.4*	0	-4
Clc1cccc(-c2cnn3c(NCc4cccs4)ccnc23)c1	-35	0	-10	0	·	·
O=C(c1n[nH]c(=O)c2ccccc12)N1CCCCCC1	0	0	17	5.6*	0	6
Cc1ccc(N2C(=O)C(Cl)=C(N3CCCCC3)C2=O)cc1	7	0	-12	7.5*	-1	-2
O=C(NC1CCN(Cc2ccccc2)CC1)c1csc(NCc2cccnc2)n1	10	0	4	5.0*	1	-6
CNCc1ccc(-c2ccc(Cl)cc2)o1	-9	0	14	5.0*	0	-4
COc1ccc2c(c1)C1NC(=S)N(c3ccc(C)cc3)C(C)(O2)C1C(=O)Nc1ccc(C)cc1C (stereo not drawn)	13	0	36	-2	·	·
CC(C)[C@@H](OCc1ccccc1)[C@H](C)/C=N/O[C@H](C)c1cn([C@H](CO)Cc2ccccc2)nn1	·	0	-1	6.1*	0	5
CCOC(=O)COc1ccc2c(=O)c(-c3ccccc3F)c(C)oc2c1	0	0	0	6.2*	-1	-3
CC(=O)N(C)c1ccc(NC(=O)COc2cc(C)cc(C)c2)cc1	-2	0	-4	4.9*	-1	-10
CCOc1ccc2nc(SCC(=O)NCC3CCCO3)c(C#N)cc2c1 (stereo not drawn)	-2	0	6	-1	·	·
O=C(COc1ccc(C(=O)NCCc2ccccc2)cc1)Nc1ccccc1F	2	0	13	28*	-1	-5
O=C(c1ccc(Cl)cc1Cl)N1N=C(C2CC2)CC1(O)C(F)(F)F (stereo not drawn)	3	0	9	-1	·	·
CC(=O)N(C)c1ccc(NC(=O)c2ccco2)cc1	-27	0	8	5.3*	-1	-6
COc1cc(NC(=O)Nc2ccc(-c3nc4ccccc4o3)cc2)cc(OC)c1OC	-40	0	-9	5.6*	0	7
Cc1ccc(S(=O)(=O)n2c(SCC(=O)NCCc3ccccc3)nc3ccccc32)cc1	-7	0	8	5.4*	0	6
COc1ccccc1NC(C)C(=O)N/N=C/c1cc([N+](=O)[O-])ccc1O (stereo not drawn)	22	-1	31	1	·	·
CCOC(=O)c1ccc(-n2c(C)nc(=O)c(-c3ccccc3)c2C)cc1	-3	0	-3	7.8*	0	12
COc1ccc(CNCC2CCCO2)c(OC)c1OC (stereo not drawn)	5	0	6	5.9*	0	7
CN(Cc1cccc(OCCN2CCN(C(=O)C3CCCO3)CC2)c1)Cc1ncc[nH]1 (stereo not drawn)	5	0	-9	-1	·	·
COc1cc(NC(=O)c2sc3nc4n(c(=O)c3c2C)CCCC4)cc(OC)c1OC	-8	0	-6	12*	0	-1
COc1cccc(CNC(=S)NC2CCCC2)c1	4	0	-7	6.3*	0	-7
SMILES	TEAD-YAP inh	FBW7 activator	MITF inh	GPR151 activ	GPR151 confirm	GPR119 counter
Cc1ccc2nc(-c3cccc(NC(=S)NC(=O)c4ccco4)c3)oc2c1	-54	0	-6	-2	·	·
O=C(Nc1sc2c(c1C(=O)O)CCC2)c1ccc(Br)cc1	4	0	4	1	·	·
COc1ccc(S(=O)(=O)NCC(c2ccco2)N(C)C)cc1F (stereo not drawn)	-5	0	11	6.5*	-1	-8
CCN1CCCC1CNC(=O)Cn1ncc2c(C)n(Cc3ccccc3F)c(C)c2c1=O (stereo not drawn)	10	0	5	-1	·	·
O=C(C1CCCCC1)N1CCOc2ccc(CN3CCN(Cc4ccccn4)CC3)cc2C1	2	0	25	5.0*	0	11
CCOC(=O)c1c(NC(=O)CSc2nnc(CNC(=O)COc3ccccc3)n2-c2cccc(C)c2)sc2c1CCCC2	5	0	5	-1	·	·
Cn1c(=O)c2c(nc(Cl)n2CC(=O)NCc2ccccc2)n(C)c1=O	12	0	15	6.5*	0	7
Cc1ccc(C)c(OCCN2CCNCC2)c1	6	0	35	9.0*	0	2
CCSc1sc(CC)cc1C1C(C#N)=C(N)N(N(C)C)C2=C1C(=O)CC(C)(C)C2 (stereo not drawn)	-4	0	7	5.5*	1	0
Oc1ccc(CNc2ccc(Cl)cc2)c2cccnc12	26	-1	49	-2	·	·
COc1ccc(OC)c(NC(=O)c2sc3ncnc(N4CCN(c5ccccn5)CC4)c3c2C)c1	-6	0	-16	0	·	·
CCCCOC(=O)CCc1c(C)[nH]c(=S)[nH]c1=O	1	0	2	0	·	·
O=C(c1ccc2c(c1)OCO2)N1CCN(Cc2ccc3c(c2)OCO3)CC1	-4	0	-3	-2	·	·
COc1ccc(N2C(=O)NC(=O)/C(=C\c3ccc(F)cc3)C2=O)cc1	2	0	-5	5.5*	1	16
CCOc1ccc(NC(=O)c2nnn(-c3ccccc3OC)c2C)cc1	-2	1	9	5.7*	0	0
Cc1ccccc1C1CC(=O)Nc2cc3c(cc21)OCO3 (stereo not drawn)	6	0	11	6.0*	0	6
CCS(=O)(=O)N1CCN(Cc2cc(OC)c(OC)cc2OC)CC1	6	0	37	2	·	·
O=C(c1ccc(Cl)cc1)c1ccc(NC(=O)c2cc(Br)cc(Br)c2O)cc1Cl	-5	0	-3	-2	·	·
O=C1CC(c2ccc(Br)cc2)=NO1	-8	0	19	0	·	·
CC(C)N1CCN(Cc2ccc(OCc3ccccc3)cc2)CC1CCO (stereo not drawn)	-3	0	9	-1	·	·
Cc1ccc(/C=C2/SC(=Nc3cccc(C)c3)NC2=O)cc1	8	0	-12	-1	·	·
CC1CCCC(C)N1C(=O)c1cc2nc(-c3cccs3)cc(C(F)(F)F)n2n1 (stereo not drawn)	6	0	1	5.4*	-1	3
Cc1cc(S(=O)(=O)NCc2ccncc2)c(C)cc1Cl	17	0	17	0	·	·
Cc1ccc(-n2c(O)c(/C=N/c3ccccn3)c(=O)[nH]c2=O)cc1	0	0	2	0	·	·

Compound activity: PubChem, The Scripps Research Institute Molecular Screening Center
